NR3A LBD binder = binders of NR3A ligand-binding domain, primary screen, biophysical, differential scanning fluorimetry, uHTS. NR3A LBD differential scanning fluorimetry, Tm shift; 0% = protein alone, 100% = glycine-bound protein. Tm shift relative to glycine control, % at 25 µM. hit rate 2.5% among 340,000;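 active = melting temperature shift of at least 10% of the positive control shift, at one fixed dose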
proKLK7 act = proKLK7 zymogen activators, primary screen, biochemical, fluorescence intensity; hit rate 0.9% among 370,000; purified proKLK7, EDANS-DABCYL substrate fluorescence; 100% is mature enzyme control, 0% vehicle; activation, % at 7 µM; Kallikrein-7 (Homo sapiens), P49862;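 active = activation above the mean of all tested compounds plus 3 SD, computed per campaign excluding outliers beyond control limits, cut at about 13% in these data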
ADAM17 inh = ADAM17 inhibitors, primary screen, biochemical, QFRET; recombinant ADAM17, EDANS/DABCYL FRET peptide cleavage; Disintegrin and metalloproteinase domain-containing protein 17 (Homo sapiens), P78536; hit rate 0.83% among 370,000; inhibition, % at 6.95 µM;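 active = inhibition above the mean of compounds lying between control limits plus 3 SD, set per campaign, cut at about 8.5% in these data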;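 also: 0% = DMSO-only wells as the low control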
Target sequence (P78536 215-824 limits assumed): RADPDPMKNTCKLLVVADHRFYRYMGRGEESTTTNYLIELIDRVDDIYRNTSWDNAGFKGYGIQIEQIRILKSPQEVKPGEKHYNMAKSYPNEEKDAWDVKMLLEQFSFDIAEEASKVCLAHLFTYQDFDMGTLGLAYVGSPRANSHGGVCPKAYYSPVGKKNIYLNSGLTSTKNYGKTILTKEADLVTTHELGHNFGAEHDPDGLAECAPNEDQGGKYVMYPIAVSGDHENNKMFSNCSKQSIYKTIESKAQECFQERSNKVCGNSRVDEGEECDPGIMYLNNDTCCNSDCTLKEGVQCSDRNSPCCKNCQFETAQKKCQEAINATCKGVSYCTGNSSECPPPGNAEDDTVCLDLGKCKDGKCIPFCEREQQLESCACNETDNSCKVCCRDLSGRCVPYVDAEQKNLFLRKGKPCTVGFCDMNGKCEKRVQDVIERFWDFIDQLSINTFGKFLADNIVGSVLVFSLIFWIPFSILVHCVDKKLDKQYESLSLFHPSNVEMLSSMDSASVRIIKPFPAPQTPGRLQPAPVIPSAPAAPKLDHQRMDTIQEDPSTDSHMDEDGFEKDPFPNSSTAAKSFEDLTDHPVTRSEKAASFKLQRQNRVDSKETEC
AHR act = AHR activators, primary screen, cell-based, luminescence, luciferase reporter, human; Aryl hydrocarbon receptor (Homo sapiens), P35869; AHR-responsive luciferase reporter cells; activation, % at 5 µM; hit rate 2.5% among 320,000; in the data active = activation above about 47%;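 also: 0% = vehicle wells and 100% = reference agonist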
rCAG binder = binders of r(CAG) RNA repeats, primary screen, biochemical, fluorescence; r(CAG) RNA repeat, TO-PRO-1 dye displacement fluorescence; inhibition, % at 3 µM; hit rate 1.3% among 370,000; AID 651821, 2012;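 active = inhibition above the plate cutoff, the mean of all test compounds on that plate plus 3 SD, cut at about 35% in these data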;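 also: 0% = DMSO alone and 100% = 100 µM mitoxantrone as full dye displacement; higher means more dye released from RNA so lower well fluorescence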
ADAM10 inh = human ADAM10 inhibitors, primary screen, biochemical, QFRET, HTS | hit rate 0.62% among 370,000 | inhibition, % at 7 µM | recombinant ADAM10, EDANS/DABCYL FRET peptide cleavage, 3 h | Disintegrin and metalloproteinase domain-containing protein 10 (Homo sapiens), O14672;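 active = inhibition above a per-campaign cutoff equal to the mean of compounds falling between control-based bounds plus 3 SD, cut at about 20% in these data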;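 also: 0% = DMSO wells while the 100% control is not disclosed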
Starred values were filed as active, the others as inactive. A selection: hits, their analogues and other compounds. The true share with any hit is near 7%.

For Cc1cc(-c2ccccc2)nc(Cl)c1C#N the results were NR3A LBD binder 2.0, proKLK7 act -0.4, ADAM17 inh -4.5, AHR act 76.2*, rCAG binder 0.9 and ADAM10 inh -10.9.
`Cc1cc(N2CCNC[C@H]2C)ccc1N1C[C@@H](C)O[C@@H](C)C1` gave proKLK7 act 0.7, ADAM17 inh -1.6, rCAG binder 2.6 and ADAM10 inh -5.8.
`Cc1cc(=O)oc2cc(OCC(=O)c3ccccc3)ccc12` gave NR3A LBD binder 0.5, proKLK7 act 1.0, ADAM17 inh -18.3, AHR act -3.6, rCAG binder -1.6 and ADAM10 inh -48.7.
Screening O=C(Oc1cccc2ccccc12)c1cc(Cl)nc2ccccc12 returned NR3A LBD binder 14.3*, proKLK7 act -1.7, ADAM17 inh 2.9, AHR act 10.6, rCAG binder 5.2 and ADAM10 inh -3.5.
`O=C(/C(=C/O)N=Nc1cccc(C(F)(F)F)c1)c1ccccc1` gave NR3A LBD binder -4.7, proKLK7 act 0.5, ADAM17 inh 0.5, AHR act 75.0*, rCAG binder 5.8 and ADAM10 inh 0.0.
`COc1ccc(OCC(=O)N/N=C(\C)c2ccc(-n3ccnc3)cc2)cc1` gave NR3A LBD binder 4.4, proKLK7 act -0.4, ADAM17 inh 2.2, AHR act 55.1*, rCAG binder -3.3 and ADAM10 inh -17.1.
`COC(=O)c1ccc(S(=O)(=O)N2CCC(NC(=O)CCc3ccccc3)CC2)cc1` gave proKLK7 act 0.4, ADAM17 inh -0.1, rCAG binder 1.9 and ADAM10 inh -3.6.
`O=C(c1cccc(Cl)c1)N1CCN(c2ccnc3cc(Cl)ccc23)CC1` gave ADAM17 inh -1.6 and ADAM10 inh 1.9.
For COc1cc2cc(C(=O)NC(C)c3cccc4ccccc34)c(N)nc2cc1OC (configuration not stated) the results were proKLK7 act -75.2, ADAM17 inh inactive, rCAG binder 10.5 and ADAM10 inh inactive.
For Cc1cc(-n2c(C)cc(C(=O)CSc3nnnn3-c3ccccc3)c2C)no1 the results were NR3A LBD binder 9.1, proKLK7 act 1.1, ADAM17 inh 0.8, AHR act 0.4, rCAG binder 0.7 and ADAM10 inh 3.5.
For O=C(NCCc1c[nH]c2ccccc12)Nc1cccc2ccccc12 the results were NR3A LBD binder 17.6*, proKLK7 act -0.2, ADAM17 inh -2.4, AHR act 0.5, rCAG binder 1.1 and ADAM10 inh -1.6.
`COc1ccc(C(=O)c2c3ccc(C(F)(F)F)cc3[n+]([O-])n2CCCN)cc1` gave NR3A LBD binder 1.7, proKLK7 act 1.3, ADAM17 inh -2.9, AHR act 64.5*, rCAG binder 18.3 and ADAM10 inh -9.7.
Screening NC(=O)C1CCN(c2ncc(Br)s2)CC1 returned ADAM17 inh -7.4 and ADAM10 inh -15.2.
For Cc1cc(SCC(=O)N/N=C/c2ccc(O)cc2O)nc2ccccc12 the results were NR3A LBD binder 25.5*, proKLK7 act -0.8, ADAM17 inh 0.7, AHR act 8.3, rCAG binder 14.7 and ADAM10 inh 9.0.
For O=C1c2[nH]nc(-c3ccccc3)c2C(c2cccc(C(F)(F)F)c2)N1c1ccccc1 (configuration not stated) the results were proKLK7 act 0.5, ADAM17 inh 5.2, rCAG binder 2.2 and ADAM10 inh 11.2.
For COC(=O)[C@]12C[C@H](CC(=O)N3CCCC3)C(=O)N(Cc3cccc4ccccc34)C1=C[C@H](C(C)(C)C)O[C@@H]2C the results were proKLK7 act -0.5, ADAM17 inh 3.6, rCAG binder 2.5 and ADAM10 inh 6.0.
`Cc1ccc2[nH]c3c(=O)n(CC(=O)Nc4ccccc4N4CCN(C)CC4)ncc3c2c1` gave NR3A LBD binder 0.7, proKLK7 act 0.9, ADAM17 inh -11.6, AHR act 6.4, rCAG binder -6.1 and ADAM10 inh -39.2.
C=C(C)C#CCNCc1ccccc1 was read as proKLK7 act -0.5, ADAM17 inh -4.0, rCAG binder 0.6 and ADAM10 inh -5.6.
For COc1ccc(-c2cn3c(C)c(C(=O)Nc4cccc(NC(C)=O)c4)sc3n2)cc1 the results were NR3A LBD binder 13.2*, proKLK7 act -1.2, ADAM17 inh -0.1, AHR act 11.8, rCAG binder 5.1 and ADAM10 inh -8.1.
Oc1ccc(N2CCN(CC(O)c3ccccc3)CC2)cc1 (configuration not stated) was read as NR3A LBD binder 32.3*, proKLK7 act 1.0, ADAM17 inh -2.3, AHR act 1.0, rCAG binder 3.9 and ADAM10 inh -3.4.
Screening O=C(OCc1ccccc1)[C@H](Cc1ccccc1)NC(=O)[C@@H]1CC=C[C@@H]2CCN(Cc3ccccc3)C(=O)[C@@H]21 returned ADAM17 inh 4.6 and ADAM10 inh 12.4.
For CCOc1cc(CNC(C)C)c(Cl)cc1OCC(=O)NCCc1ccccc1 the results were NR3A LBD binder -0.7, proKLK7 act 0.2, ADAM17 inh -4.0, AHR act 16.6, rCAG binder -5.8 and ADAM10 inh 0.3.
Screening O=C(COc1cc2oc(=O)c3c(c2cc1Cl)CCC3)NCCN1CCOCC1 returned NR3A LBD binder 1.2, proKLK7 act 0.0, ADAM17 inh -1.6, AHR act 2.2, rCAG binder -3.3 and ADAM10 inh -28.9.
CCNC(=O)NC(=O)COC(=O)c1ccccc1SCC(=O)NC(=O)NCC was read as NR3A LBD binder 3.9, proKLK7 act 39.4*, ADAM17 inh -244.3, AHR act 29.9, rCAG binder 0.8 and ADAM10 inh inactive.
COC(=O)[C@]12CCCCC=C1N(Cc1ccc(OC)cc1)C(=O)[C@@H]2CC(=O)NCCCN1CCCC1=O was read as proKLK7 act 0.7, ADAM17 inh -4.5, rCAG binder -0.4 and ADAM10 inh -0.4.
Screening CCOC(=O)[C@]12CCCC=C1N(CCCOC)C(=O)[C@@H]2CC(=O)NCc1cccc2ccccc12 returned proKLK7 act 0.7, ADAM17 inh 0.4, rCAG binder -0.6 and ADAM10 inh 8.3.
For CC1=NN(C(N)=S)C(=O)C1N=Nc1ccc(Br)cc1 (configuration not stated) the results were NR3A LBD binder 3.3, proKLK7 act -0.1, ADAM17 inh 3.3, rCAG binder 1.2 and ADAM10 inh 16.9.

Compound activity deposited in PubChem BioAssay by several laboratories.
